Bioassay records deposited in PubChem BioAssay by National Center for Advancing Translational Sciences (NCATS).
Hits are enriched below; roughly 9.3% of the tested compounds scored in any of these assays.
Sm TGR block – S. mansoni TGR enzyme inhibition; purified TGR, DTNB reduction, TNB absorbance 405 nm; Potency, µM (highest dose often 114 µM), inactives show at the top dose activity change, negative = inhibition, actives largely listed as inhibitors; hit rate 3% among 360,000; also: potency is read from the fitted curve at half-maximal effect; nearly all actives have a fitted effect of over 60% in size
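TGR 20 nM + NADPH 100 uM (dispensed conc.), cpd preinc 15 min RT; start with NADPH (500 uM addition) then DTNB (15 mM addition). Kinetic TNB absorbance, 405 nm filter. Four-parameter Hill fit across titration.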
VACV Venus inh – vaccinia inhibition (Venus reporter). Vaccinia virus Venus reporter expression, fluorescence. Potency, µM (top dose mostly 36.5 µM), without a hit: at the top dose activity change, negative = inhibition, usual class: inhibitors. hit rate 0.46% among 330,000; calls by dose curve; tested in A549 cells; also: potency is read from the fitted curve at half-maximal effect; nearly all actives have a fitted effect of over 30% in size
VACV mCherry inh – vaccinia inhibition (mCherry reporter). Vaccinia virus mCherry reporter infection, fluorescence. Potency, µM (top dose mostly 36.5 µM), for inactives: at the highest dose activity change, negative = inhibition, most hits filed as inhibitors. hit rate 0.63% among 310,000; calls by dose curve; tested in A549 cells; also: potency is read from the fitted curve at half-maximal effect; nearly all actives have a fitted effect of over 35% in size
HCV inh – HCV inhibition. Huh7.5.1 HCVcc-Cre infection, luciferase reporter, 44 h. Potency, µM (series often up to 41.8 µM), for the others: at the top dose activity change, negative = inhibition, actives largely listed as inhibitors. hit rate 3.4% among 340,000; also: potency is read from the fitted curve at half-maximal effect
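Seed cells (1,000/well) for 4 h; treat with compound and infect with HCVcc-Cre, moi about 0.5. Incubate 44 h, then detect luciferase activity.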
FMDV inh – blocks foot and mouth disease virus; FMDV antiviral cell-based qHTS; hit rate 1.2% among 410,000; Potency, µM (highest dose often 57.9 µM), without a hit: at the top dose activity change, negative = inhibition, actives largely listed as inhibitors; calls by dose curve; tested in HEK293T cells; also: read-out not given here; potency is read from the fitted curve at half-maximal effect; nearly all actives have a fitted effect of over 45% in size
HCMV inh – blocks human cytomegalovirus replication. AID 1259415. hit rate 4.5% among 410,000. HFF cells, HCMV-luciferase reporter, 72 h; hits give low values. activity change, negative = inhibition, % at 57.5 µM; in the data active = activity change below about -60%; inconclusive = no clear call, values can overlap the other calls; inactive = above about -39%
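Luciferase read-out from HCMV-luciferase-infected HFFs (MOI 1 PFU/cell) 72 h post infection at 37C; compounds added after 16 h cell attachment; activity normalized between buffer-only basal and Salinomycin (10uM) inhibitor controls.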
* = called active by the depositor; i = inactive; ? = inconclusive; . = no result given; + = active, no number. Unless noted, calls follow the shape of the dose curve; as a rule, active = well fitted curve in the direction sought with a large enough effect; inconclusive = small, poorly fitted or top-dose-only effect, or another doubt; inactive = no such curve, though single readings can be large; an effect the other way counts as inactive or inconclusive. % is scaled to controls: 0 for no effect and ±100 for the full control effect.

SMILES | Sm TGR block | VACV Venus inh | VACV mCherry inh | HCV inh | FMDV inh | HCMV inh
Cc1ccc(C2=Nc3ccccc3N(CC(=O)Nc3ccccc3C)C(=O)C2)cc1C | -0.5% | -5.4% | -5.2% | . | 31.5% | 60.8
CCOC(=O)c1cnn(-c2cccc(F)c2)c1C1CCNCC1 | 44.7µM* | -10.9% | -5.3% | . | 2.3% | -4.9
CCCN(CCC)Cc1c(C(=O)N/N=C/c2ccsc2)nnn1-c1nonc1N | -3.6% | -6.1% | -17.7% | 9.2% | 6.9% | -12.8
CC1C(c2ccccc2)N(C)CCC12NC(=O)NC2=O (centres undefined) | 6.3% | . | . | 1.0% | 13.7% | 5.9
CC(C)(C)n1nnnc1C(c1cccc(C(F)(F)F)c1)N1CCC(O)CC1 (centres undefined) | . | . | . | 1.3% | -16.9% | 0.0
COc1ccc(OC)c(-c2cc(C(=O)Nc3c(C)nn(Cc4ccccc4C)c3C)no2)c1 | 0.0% | . | . | 3.16µM* | ? | -23.0
O=C1C2CCCN2C(c2cccnc2)N1c1ccc(Cl)cc1 (centres undefined) | -19.3% | -1.0% | -16.8% | -5.8% | -15.1% | -15.9
COc1ccc(CN2CCCC(C(=O)c3cccc(OC(C)C)c3)C2)cc1Cn1cccn1 (centres undefined) | -10.1% | . | . | 11.2µM* | ? | 2.2
COc1ccc(-c2nnc(SCC(=O)Nc3ccc(C(=O)O)cc3)n2-c2ccc(Cl)cc2)cc1 | 3.1% | -2.7% | -14.7% | ? | -12.4% | 5.2
CN1CCN(C(=O)C23CC4CC(C2)CC(c2ccccc2)(C4)C3)CC1 | 7.9% | -4.4% | -9.5% | 10µM* | -29.1% | 19.9
N#CC(C#N)=c1ccc2c(c1)NC1(CCCCC1)N=2 | -22.9% | -36.1% | -25.3% | ? | 25.1µM* | -84.5*
CC(=O)c1c(C)n(-c2ccc(Cl)cc2)c2ccc(O)cc12 | 11.3% | -1.6% | ? | -8.4% | -6.7% | -13.0
C[C@@H]1CN([C@H](C)CO)C(=O)Cc2cc(NC(=O)CCC(F)(F)F)ccc2O[C@@H]1CN(C)C(=O)NC1CCCCC1 | . | -16.6% | -20.8% | 8.9% | -8.8% | -13.2
COc1ccc(CCNCC(O)Cn2c3ccccc3c3ccccc32)cc1OC (centres undefined) | 12.9% | . | . | 11.2µM* | -21.9% | -63.6*
CC(C)CC(=O)NC(c1cccs1)c1ccc2cccnc2c1O (centres undefined) | 3.0% | ? | 6.31µM* | 2.82µM* | 8.0% | .
C#CCOCCOCCOCCNc1nc(N2CCN(C(=O)CCCCCCCCCCNC(=O)[C@@H](CCSC)n3cc(CCO)nn3)CC2)nc(N2CCN(C(=O)CCCCCCCCCCNC(=O)[C@H]([C@@H](C)CC)n3cc(CCCCCN)nn3)CC2)n1 | 1.0% | 10µM* | -18.4% | ? | ? | .
CSc1ccccc1C(=O)C1CCCN(C(=O)c2ccc(N3CCOCC3)cc2)C1 (centres undefined) | -3.4% | -8.3% | i | ? | -3.9% | 0.0
O=C(Nc1ccc(Oc2ccc3ccccc3c2)cc1)c1ccco1 | 8.1% | -17.1% | -16.6% | ? | 0.0% | -68.5*
O=C(c1ccccc1S(=O)(=O)NCc1ccccc1)N1CCCC1 | 4.8% | -5.7% | i | 6.1% | 8.5% | -0.7
COC(=O)Cn1c(=O)c2c(nc(Br)n2CC(=O)OC)n(C)c1=O | 5.9% | . | . | 9.2% | 7.9% | -19.5
C/C(CC(=O)Nc1ccc2c(c1)OCCO2)=N\NC(=O)COc1cccc(C)c1 | 1.0% | -7.9% | i | 3.1% | -4.6% | 15.1
COc1ccccc1-[n+]1c(C)cc(/C=C2\Sc3ccccc3N2C)cc1C | 12.1% | . | . | ? | 3.98µM* | -80.4*
CC(=O)Oc1ccc(C(=O)[C@H]2[C@H]3C(=O)N(c4ccc(C)cc4C)C(=O)[C@H]3[C@@H]3C=CC=NN32)cc1 | 17.8µM* | 2.1% | ? | -9.7% | -28.2% | 25.5
CCCc1cc(=O)[nH]c(Nc2cc(Cl)cc(Cl)c2)n1 | 11.1% | ? | ? | . | ? | -105.7*
COC(=O)c1ccc2oc(=O)c(S(=O)(=O)c3ccc(C)cc3)cc2c1 | -4.2% | 6.8% | -7.0% | . | 0.0% | 17.8
O=C(C[C@@H]1NS(=O)(=O)OC2CCCCC21)c1ccccc1 (some centres undefined) | -1.8% | -10.1% | i | 0.282µM* | 17.1% | -19.8
COc1ccc(C2=NN(CC(=O)Nc3ccccc3C)C(=O)CC2)cc1 | 4.7% | 5.0% | -4.2% | ? | 12.6% | 27.3
S=C(NCCc1ccccc1)NN=C1CCCCCC1 | -0.9% | -5.9% | -18.9% | 14.3% | 53.6% | -92.4*
